# Compound activity as filed in PubChem BioAssay.
# An excerpt weighted towards active compounds, which were near 5.4% of everything screened.
# Beta apoptosis: blocks beta cell apoptosis. INS-1E cytokine-induced death, ATP luminescence, 48 h; percent of positive-control rescue, neutral wells zero. protection from apoptosis, % (no concentration beside the values). AID 435005. 0.8% of 300,000 active;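 active = Every replicate reaches about 75%, or at least half do and their mean reaches it too, limit read from the data; inconclusive = At least half of replicates reach the limit but their mean does not; inactive = Under half of replicates reach the limit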;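 note: 0% = cytokine-treated negative control wells and 100% = positive control rescue; higher means more ATP so stronger rescue from cytokine killing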
# Calb FLC: affects C. albicans growth with fluconazole; C. albicans CaCi-2 (fluconazole-resistant clinical isolate) + fluconazole, Alamar Blue growth, 48 h; growth inhibition, % (concentration not given with the values); 0.57% of 300,000 active; AID 1979;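 active = growth inhibition above about 58% in most replicates, limit read from the data, passing the limit was not always enough; inconclusive = exactly half the replicates above a set limit; inactive = most replicates below a set limit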;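 note: all wells also contain fluconazole at 8 µg/ml as a sub-toxic cotreatment; 0% = median of DMSO wells and 100% = median of geldanamycin control wells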
# Mdm2 MdmX PPI: human Mdm2/MdmX binding inhibition | O15151+Q00987 | inhibition, % at 8 µM | 3% of 330,000 active | SaOS-2 split-luciferase Mdm2/MdmX complementation, luminescence;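 active = inhibition of at least 50% at 8 µM in the primary screen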
# Target sequence (O15151 whole entry, looked up): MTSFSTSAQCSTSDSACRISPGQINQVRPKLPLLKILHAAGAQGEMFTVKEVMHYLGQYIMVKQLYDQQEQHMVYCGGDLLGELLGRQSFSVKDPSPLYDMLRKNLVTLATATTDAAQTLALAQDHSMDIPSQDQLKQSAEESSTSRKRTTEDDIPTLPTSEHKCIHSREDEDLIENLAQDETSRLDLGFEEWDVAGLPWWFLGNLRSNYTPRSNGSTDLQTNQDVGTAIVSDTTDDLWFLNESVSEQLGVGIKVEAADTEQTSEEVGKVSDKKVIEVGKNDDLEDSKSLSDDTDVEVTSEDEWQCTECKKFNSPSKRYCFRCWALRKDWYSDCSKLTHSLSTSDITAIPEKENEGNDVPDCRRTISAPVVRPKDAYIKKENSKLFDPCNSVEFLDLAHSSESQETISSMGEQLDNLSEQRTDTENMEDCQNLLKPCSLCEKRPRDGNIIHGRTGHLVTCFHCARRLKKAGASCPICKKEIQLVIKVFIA
# Target sequence (Q00987 whole entry, looked up): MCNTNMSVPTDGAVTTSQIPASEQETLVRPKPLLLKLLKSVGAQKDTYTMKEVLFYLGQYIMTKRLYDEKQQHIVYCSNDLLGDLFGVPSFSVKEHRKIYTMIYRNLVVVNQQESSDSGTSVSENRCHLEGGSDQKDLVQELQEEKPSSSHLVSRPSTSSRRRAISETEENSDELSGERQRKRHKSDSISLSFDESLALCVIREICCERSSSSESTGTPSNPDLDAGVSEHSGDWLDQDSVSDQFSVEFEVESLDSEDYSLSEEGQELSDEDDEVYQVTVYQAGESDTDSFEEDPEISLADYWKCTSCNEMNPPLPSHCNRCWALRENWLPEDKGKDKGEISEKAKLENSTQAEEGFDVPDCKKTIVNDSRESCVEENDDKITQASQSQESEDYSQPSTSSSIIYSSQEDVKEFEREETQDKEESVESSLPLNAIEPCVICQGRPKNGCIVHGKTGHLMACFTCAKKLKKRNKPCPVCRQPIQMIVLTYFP
# SKKanGAS inh: blocks kanamycin growth of S. pyogenes SKKanGAS strain. inhibition, % at 7.5 µM. 1.3% of 300,000 active. BacTiter-Glo, 6 h. AID 1662;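 active = mean replicate score, as percent of positive control median, at least 50; inconclusive = mean below 50 but one replicate at or above 50; inactive = mean and every replicate below 50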;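 note: strain carries kanamycin resistance gene driven by streptokinase promoter and grows in 40 µg/ml kanamycin; loss of luminescence reflects streptokinase promoter inhibition or plain growth inhibition; 0% = median of DMSO wells and 100% = positive control at its reference dose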
# CSC inhib: cancer stem cell inhibition | cancer stem cell-like cells viability, luminescence | inhibition, % at 7.5 µM | 1.1% of 300,000 active | AID 2717; in the data active = inhibition above about 75%; inconclusive = no clear call, values can overlap the other calls; tested in HMLE shEcad cells
# MPTP inh: blocks calcium-induced mitochondrial swelling | isolated mouse mitochondria, Ca2+ swelling absorbance, 30 min | inhibition, % at 10 µM | 1.4% of 360,000 active | AID 602449;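 active = inhibition of 50% or more, scaled per plate between neutral and stimulator controls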;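 note: 0% = DMSO wells given calcium and 100% = 1 mM EGTA wells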
# Mdm2 MdmX conf: human Mdm2/MdmX binding inhibition, confirmed; shares compounds with Mdm2 MdmX PPI; luminescent assay; inhibition, % at 8 µM; 55% of 10,000 active; in the data active = inhibition above about 40%
# Full FLuc ctr: inhibits full-length luciferase, flagging false Mdm2/MdmX hits | shares compounds with Mdm2 MdmX PPI | SaOS-2 full-length luciferase counterscreen, luminescence | inhibition, % at 8 µM | 77% of 6,200 active | AID 504607;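 active = mean inhibition at 8 µM reaching about 37%, which flags the compound as non-specific, limit read from the data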;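 note: p53-null SaOS-2 cells with luciferase driven by a doxycycline-inducible promoter; compound on cells about two nights before reading with doxycycline added after day one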
# * = called active by the depositor; ? = inconclusive; nt = not tested or not shown.
SMILES,Beta apoptosis,Calb FLC,Mdm2 MdmX PPI,SKKanGAS inh,CSC inhib,MPTP inh,Mdm2 MdmX conf,Full FLuc ctr
COc1ccc(/C=C2\SC(=S)N(CCCC(=O)N3CCOCC3)C2=O)cc1,-15,6,30,4,-6,-1,nt,nt
C=CC[C@H](CC(=O)N(CCO)Cc1ccccc1)C(=O)NC[C@H](OC(=O)[C@@H](CC=C)Cc1ccc(F)cc1)c1ccccc1,13,nt,71*,nt,31,0,39,nt
COCCCNC(=S)Nc1cc2oc3ccccc3c2cc1OC,-3,-20,55*,-8,-4,-1,41*,90*
CC(C)c1nc2sc3c(NCc4ccco4)ncnc3c2c2c1COC(C)(C)C2,2,12,53*,17,61,2,33,nt
COc1ccc(-c2cc3c(=O)n(CC(=O)NCCCN4CCC(N5CCCCC5)CC4)nc(C)n3n2)cc1,-12,-2,99*,-1,-16,0,100*,46*
CC(C)c1cc(Cn2c3ccccc3c(=O)n2C(C)CBr)on1 (stereo unspecified),nt,nt,nt,nt,nt,-2,nt,nt
CCn1ncc(C2=NOC(C(=O)NCc3ccccc3)C2)c1C (stereo unspecified),6,2,62*,7,69,-2,52*,84*
NC(=O)c1nn(-c2ccccc2)nc1NC(=O)CN1CCCC1,-5,-11,14,19,-11,-1,nt,nt
COc1ccccc1C1CCN(C(=O)c2ccccc2)CC1,-2,0,-24,8,3,0,nt,nt
S=C(NCCc1ccccc1)N/N=C/c1cccc(Cl)c1Cl,-6,-16,11,-4,-11,10,nt,nt
Cc1cccc2c(C(=O)N3CCN(c4ccccc4)CC3)cc(-c3ccncc3)nc12,10,34,57*,-10,58,-2,75*,69*
COc1cccc(/C=C2\SC(=S)N(CCCC(=O)N3CCCCC3CCO)C2=O)c1 (stereo unspecified),-38,2,78*,-4,23,-2,61*,21
Cc1cccc(C)c1NC(=O)COc1ccc2c(C)c(Cc3ccccc3)c(=O)oc2c1C,10,24,97*,-8,1,3,11,nt
Cn1c(=O)[nH]c(=O)c2c1nc([N+](=O)[O-])n2Cc1ccccc1,98*,36,96*,1,49,2,79*,56*
Cc1ccc(C(=O)Nc2nc(-c3ccccn3)cs2)cc1S(=O)(=O)N1CCOCC1,90*,nt,89*,nt,nt,-4,81*,23
O=c1c2ccccc2oc2cc(C#CC3(O)CCCCC3)ccc12,-2,10,87*,18,19,-1,76*,98*
Nc1nc(CCl)nc(Nc2ccccc2)n1,-14,-2,36,2,-2,1,nt,nt
Oc1c(C(c2cccs2)N2CCN(c3ccccc3)CC2)ccc2cccnc12 (stereo unspecified),109*,nt,51*,nt,88*,nt,82*,23
COc1cccc(NC(=O)n2nc(N)cc2-c2ccc(Cl)cc2)c1,-6,-2,6,0,25,3,nt,nt
CCN(C(=O)CSc1ncn[nH]1)c1c(N)n(Cc2ccccc2)c(=O)[nH]c1=O,-2,-1,16,-7,-5,-1,nt,nt
COc1cc(C(=O)N(C)CC(=O)Nc2cccc(F)c2)ccc1OCc1ccccc1,-4,-3,-2,-7,nt,-1,nt,nt
CCCNC(=O)COC(=O)c1ccccc1C(=O)c1ccc(Cl)c([N+](=O)[O-])c1,-13,-14,98*,7,-7,0,88*,52*
CCCCn1c(=O)[nH]c(=O)c2c1nc(-c1ccc(-c3ccc(F)cc3)o1)n2C,-4,6,74*,13,-19,nt,10,nt
C=CCn1c(SCC(=O)N(C)c2c(N)n(Cc3ccccc3)c(=O)[nH]c2=O)nnc1-c1ccccc1OC,-14,3,14,-7,-8,-1,nt,nt
O=C(Cc1nc2ccccc2[nH]1)c1ccc(Cl)cc1,4,9,-5,28,22,0,nt,nt
SMILES,Beta apoptosis,Calb FLC,Mdm2 MdmX PPI,SKKanGAS inh,CSC inhib,MPTP inh,Mdm2 MdmX conf,Full FLuc ctr
COc1ccc(OC)c(Nc2nc(N)c([N+](=O)[O-])c(NCc3ccccc3)n2)c1,12,0,85*,-8,16,5,22,nt
COC(=O)c1c(-c2ccccc2)csc1NC(=O)c1c(-c2ccccc2)noc1C,5,0,97*,4,46,3,95*,53*
COC(=O)C1=C(CS(=O)(=O)c2cc(Cl)ccc2OC)NC(=O)NC1c1ccc(O)c(OC)c1 (stereo unspecified),-9,8,-1,3,-13,-1,nt,nt
COC(=O)c1nn(-c2ccccc2)c(Cl)c1/C=N/OCc1ccc(Cl)cc1Cl,-7,-5,58*,-3,2,-5,1,nt
O=C(Nc1ccc([N+](=O)[O-])cc1)c1cccc([N+](=O)[O-])c1,nt,nt,nt,nt,nt,4,nt,nt
Cc1ccccc1/C=N/NC(=O)Cc1ccc(Cl)cc1,-2,-9,17,-1,-7,0,nt,nt
O=C(c1ccc2ccccc2c1)N1CCCCC1,0,9,6,4,-7,-1,nt,nt
COc1ccc(C(=O)C[n+]2ccc3ccccc3c2C)cc1,6,-13,-1,-5,-9,4,nt,nt
Cc1ccc(S(=O)(=O)NCc2cccnc2)cc1,-2,0,4,3,1,0,nt,nt
Oc1c(CNc2ccccc2)cc(COCc2ccccc2)c2cccnc12,nt,nt,70*,nt,nt,0,45*,79*
COc1ccc(NC(=O)Cn2c(C)cc(=O)c3cccc(OC)c32)cc1,0,19,36,-3,-3,2,nt,nt
Cc1cccc(N2CCN(C(=O)Cn3nc(Cc4ccncc4)c4ccccc4c3=O)CC2)c1C,-3,-6,-7,1,12,1,nt,nt
Cc1c(C(=O)NC(Cc2ccccc2)c2nc3ccccc3[nH]2)cccc1[N+](=O)[O-] (stereo unspecified),2,1,10,4,7,37,nt,nt
O=c1c2ccccc2nc(-c2ccc(Cl)cc2)n1C1CCS(=O)(=O)C1 (stereo unspecified),5,0,-12,-1,1,1,nt,nt
Nc1nnn(CC(=O)N/N=C/C=C/c2ccccc2)n1,-10,8,15,10,2,-2,nt,nt
CC1=C(C(N)=O)C(c2ccccn2)n2nc(SCc3ccccc3Cl)nc2N1 (stereo unspecified),-7,-4,-30,6,1,0,nt,nt
Cc1ccc(C)c(NC(=S)NC(=O)c2cncc(Br)c2)c1,-1,-41,13,12,-20,-1,nt,nt
Cc1cc(C)c2nc(-c3ccccn3)cc(C(=O)NCc3ccc(S(N)(=O)=O)cc3)c2c1,7,30,54*,-20,23,0,-3,nt
